This passage reports composite z-score and z-score results from PubChem BioAssay.

Assay [1] concerns XIP peptide (Xip251-270) binding. Put plainly: small-molecule binders of XIP peptide, primary screen, biochemical, small-molecule microarray, fluorescence 635/667 nm, 0.1 µg/mL protein (AID 1182). As to conditions: fluorescent protein binding, 635 nm, higher = more signal, called active from +8 up or from −8 down.
For a further assay, the system named is XIP peptide (Xip251-270). Put plainly: small-molecule binders of XIP peptide, primary screen, biochemical, small-molecule microarray, fluorescence 635/667 nm, 0.5 µg/mL protein (AID 1183). As to conditions: small-molecule microarray binding, fluorescence 635 nm; higher = more signal.
Assay [2] can be described thus: Plasmodium falciparum growth inhibition, primary screen, strain 3D7, DAPI fluorescence, 100 nL (AID 1184).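 Also: parasites grown inside human red blood cells in medium with human serum.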 As to conditions: P. falciparum 3D7 growth, 3 d, higher = more signal.
Assay [3] concerns the target Homeobox protein Hox-A13 (Mus musculus) (UniProt Q62424). Put plainly: inhibitors of HoxA13-DNA binding, primary screen, biochemical, fluorescence polarization, labeled oligonucleotide (AID 1185). The conditions noted are these: 15 min, higher = more signal, called active from +8 up or from −8 down. (Fluorescence polarisation rises when a labelled molecule tumbles more slowly, as on binding a larger partner.)

A short description of assay [4]: inhibitors of hydroxyurea-induced Chk1 phosphorylation, primary screen, imaging, HeLa, phospho-Chk1 antibody, percent positive cells (AID 1186). As to conditions: hydroxyurea-induced phospho-Chk1 immunofluorescence imaging, higher = more signal.
Assay [5] in a line: inhibitors of hydroxyurea-induced Chk1 phosphorylation, primary screen, imaging, HeLa, phospho-Chk1 nuclear intensity (AID 1187). The conditions noted are these: hydroxyurea-induced phospho-Chk1 immunofluorescence imaging, higher = more signal.

Calls of active or inactive are those of the source. Unless noted, no rule for the calls is given here.

Chain of Homeobox protein Hox-A13 (Mus musculus) (Q62424 whole entry, looked up): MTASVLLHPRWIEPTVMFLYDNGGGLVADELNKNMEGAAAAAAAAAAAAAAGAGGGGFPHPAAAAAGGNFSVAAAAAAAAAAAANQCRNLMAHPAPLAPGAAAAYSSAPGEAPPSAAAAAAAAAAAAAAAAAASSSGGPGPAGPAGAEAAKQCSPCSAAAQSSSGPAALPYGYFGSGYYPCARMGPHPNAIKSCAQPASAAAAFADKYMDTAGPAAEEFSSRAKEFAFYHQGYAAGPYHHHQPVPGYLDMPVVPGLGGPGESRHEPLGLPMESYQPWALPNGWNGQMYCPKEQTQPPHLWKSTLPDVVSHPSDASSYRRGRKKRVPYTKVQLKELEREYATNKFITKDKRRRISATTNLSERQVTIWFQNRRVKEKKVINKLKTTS

Take `COC(=O)[C@H](Cc1ccccc1)N1CC(C)(OC)O[C@@H](Cc2ccccc2)[C@H]1/C=C/C1CC1` (some centres not stated): the composite z-score was 0.242 (inactive) in assay [1] and -0.128 in the assay on XIP peptide (Xip251-270). The z-score is 0.291 in assay [2], -4.77 (inactive) in assay [3], 0.512 (inactive) in assay [4] and 1.22 (inactive) in assay [5].

With `COc1ccc([Si](C)(C)[C@@H]2[C@@H](CC(=O)N(CCO)Cc3ccccc3)O[C@]3(C(=O)N(Cc4cccc(I)c4)c4ccccc43)[C@H]2C)cc1`, the composite z-score in assay [1] was 0.479 (inactive); with XIP peptide (Xip251-270), 0.252. Also, the z-score in assay [2] was -2.86; in assay [3], -1.79 (inactive); in assay [4] it was 0.55 (inactive); in assay [5], 0.828 (inactive).

Consider `C=C(COC)C(=O)CC[C@H](OC(C)=O)c1ccc(CO)o1`, for which the composite z-score in assay [1] was -0.153 (inactive); with XIP peptide (Xip251-270), 0.626. Besides, the z-score in assay [2] is -0.689; in assay [3] it was -4.72 (inactive); in assay [4], -0.707 (inactive); in assay [5] it was -0.842 (inactive).

Regarding `CC(C)c1ccc(NN2C(C(O)C3CCCCC3)C=CC3C(=O)N(c4ccccc4)C(=O)C32)cc1` (configuration not stated), the composite z-score in assay [1] was 0.668 (inactive); in the assay with XIP peptide (Xip251-270), 0.788. For the same molecule, the z-score in assay [2] is 0.142; in assay [3], -2.78 (inactive); in assay [4], 0.333 (inactive); in assay [5], -0.566 (inactive).

For `CCOC(=O)C=C1C[C@@H](c2cccc([N+](=O)[O-])c2)O[C@@H](c2cccc([N+](=O)[O-])c2)O1`, the figures for the composite z-score (in assay [1]; with XIP peptide (Xip251-270)) were 0.232 (inactive) and 0.673, respectively. Also, the z-score in assay [2] was -2.18; in assay [3], 0.392 (inactive); in assay [4], -0.447 (inactive); in assay [5], -0.443 (inactive).

Take `CN(C)CCCCCCNC(=O)[C@@H]1C[C@@H]2C(=O)N[C@@H](CCCC[N+](C)(C)C)C(=O)N2[C@@H]1c1cccc(OCCO)c1`: the composite z-score was 0.877 (inactive) in assay [1] and -0.0938 in the assay with XIP peptide (Xip251-270). Moreover, the z-score in assay [2] was -0.143; in assay [3], -1.8 (inactive); in assay [4], 0.559 (inactive); in assay [5] it was 0.952 (inactive).

Turning to `COC(=O)C1=CC(c2ccc(CO)cc2)=CC(C2CC2)N(Cc2cc3c(cc2Br)OCO3)C=C1C(=O)OC` (configuration not stated), the composite z-score in assay [1] was 1.59 (inactive); with XIP peptide (Xip251-270), 0.859. In addition, the z-score was -2.29 in assay [2], -5.19 (inactive) in assay [3], 0.0404 (inactive) in assay [4] and -0.0211 (inactive) in assay [5].

Regarding `C=C(COC)C(=O)CC[C@@H](OC(=O)c1ccccc1-c1ccccc1C(=O)O)c1ccccc1OCCO`, the values for the composite z-score (in assay [1]; in the assay with XIP peptide (Xip251-270)) were 0.106 (inactive) and 0.17, respectively. Besides, the z-score in assay [2] is -2.51; in assay [3], -5.71 (inactive); in assay [4], 0.788 (inactive); in assay [5] it was 0.888 (inactive).

As to `COCCCNC(=O)[C@@]1(Cc2ccccc2I)c2ccccc2C(=O)N(C2CCCCC2)[C@H]1c1ccc(CO)cc1`, the composite z-score in assay [1] was 0.26 (inactive); in the assay with XIP peptide (Xip251-270) it was 0.744. Further, the z-score was -1.99 in assay [2], -5.35 (inactive) in assay [3], -0.0463 (inactive) in assay [4] and 0.155 (inactive) in assay [5].

As for `O=C1C2C=CC(C(O)c3ccccn3)N(Nc3ccc([N+](=O)[O-])cc3)C2C(=O)N1c1ccccc1` (configuration not stated), the results for the composite z-score (in assay [1]; with XIP peptide (Xip251-270)) were 0.406 (inactive) and 0.0784, respectively. Besides, the z-score was -0.22 in assay [2], -5.58 (inactive) in assay [3], 1.25 (inactive) in assay [4] and -0.213 (inactive) in assay [5].

Consider `N#Cc1ccc(NN2C(C(O)c3ccc(B(O)O)cc3)C=CC3CN(c4ccccc4)C(=O)C32)cc1` (configuration not stated), for which the composite z-score in assay [1] was -0.0004 (inactive); with XIP peptide (Xip251-270), 0.658. For the same molecule, the z-score was -0.0223 in assay [2], -2.55 (inactive) in assay [3], -1.03 (inactive) in assay [4] and -0.622 (inactive) in assay [5].

Consider `O=C1N(Cc2ccccc2)Cc2ccccc2C[C@@]12COC(c1ccc(OCCCO)cc1)=N2`, for which the composite z-score was 0.704 (inactive) in assay [1] and 0.311 in the assay on XIP peptide (Xip251-270). For the same molecule, the z-score in assay [2] is -2.08; in assay [3], -4.67 (inactive); in assay [4], -0.266 (inactive); in assay [5], 0.273 (inactive).

For `O=C1OCC=C[C@H]2OC34C=CCN(Cn5nnc6ccccc65)C(=O)[C@H]3N(CCO)C(=O)[C@@H]4[C@@H]12` (some centres not stated), the composite z-score in assay [1] is -0.149 (inactive); with XIP peptide (Xip251-270), -0.884. Also, the z-score in assay [2] was 1.12; in assay [3] it was -4.12 (inactive); in assay [4], -0.743 (inactive); in assay [5], -0.287 (inactive).

`CO[C@H]1O[C@H](CO)[C@@H](OC(=O)Nc2cccc(F)c2)[C@H](OC(=O)c2cc3ccccc3[nH]2)[C@H]1OC(=O)c1cc2ccccc2[nH]1`: the composite z-score in assay [1] was -0.194 (inactive); in the assay on XIP peptide (Xip251-270) it was -0.141. For the same molecule, the z-score in assay [2] is -0.194; in assay [3], -0.266 (inactive); in assay [4] it was -0.313 (inactive); in assay [5], -0.455 (inactive).

`CC(=O)NCCCC[C@@H]1NC(=O)[C@H]2C[C@@H](C(=O)NCCCCCN)[C@@H](c3ccc(O)cc3)N2C1=O`: the composite z-score in assay [1] was 0.222 (inactive); with XIP peptide (Xip251-270), 0.562. Besides, the z-score is 0.0481 in assay [2], -2.29 (inactive) in assay [3], 0.32 (inactive) in assay [4] and -0.163 (inactive) in assay [5].

On to `C=CCOC(=O)[C@H]1[C@@H]2C(=O)O[C@@H](c3ccccc3)[C@@H](c3ccccc3)N2[C@@H](c2ccc(OCCOC(=O)[C@@H]3C[C@@H]4C(=O)N[C@@H](Cc5ccccc5)C(=O)N4[C@@H]3c3ccc(O)cc3)cc2)[C@]12C(=O)Nc1ccc(I)cc12`, for which the composite z-score in assay [1] is 1.12 (inactive); with XIP peptide (Xip251-270), 0.751. In addition, the z-score in assay [2] is -1.39; in assay [3], 0.703 (inactive); in assay [4] it was -0.272 (inactive); in assay [5] it was -0.152 (inactive).

Turning to `COc1ccc(NN2C(C(O)c3ccccc3)C=CC3C(=O)N(C4CCCCC4)C(=O)C32)cc1` (configuration not stated), the results for the composite z-score (in assay [1]; in the assay with XIP peptide (Xip251-270)) were 0.387 (inactive) and 0.745, respectively. For the same molecule, the z-score in assay [2] is -1.08; in assay [3], -4.8 (inactive); in assay [4], 0.329 (inactive); in assay [5], 0.711 (inactive).
